The subject of experiment [1] is W2. Description: qHTS profiling for inhibitors of Plasmodium falciparum proliferation (AID 504749). Further: nearly all actives have a fitted effect of over 60% in size. The following applies: P. falciparum in erythrocytes, SYBR Green DNA, 72 h; series mostly up to 28.7 µM. In short, it runs like this:
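P. falciparum-infected erythrocytes (0.3% parasitemia, 2.5% hematocrit final) were exposed to compounds for 72 h at 37 C in 5% CO2, then lysed with SYBR Green buffer overnight at room temperature; parasite DNA fluorescence was normalized to artemisinin and DMSO controls.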

Experiment [2] relates to CRL-7250. Description: Cytotoxic Profiling of Annotated Libraries Using Quantitative High-Throughput Screening (AID 1296008). Further: nearly all actives have a fitted effect of over 60% in size. On max response: on the % scale 0 is the no-effect control and ±100 the full control effect. Conditions: Five cell lines viability, CellTiter-Glo ATP luminescence, 48-72 h; max response: stronger effect = lower value. In a few lines:
(§1)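 Compounds were pin-transferred onto cells and incubated 48 or 72 hr at 37 degree Celsius, 95% humidity. CellTiter-Glo was added, plates sat 10 min at room temperature, then ATP-coupled luminescence was imaged as the viability read-out.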

In experiment [3] the test system is HEK293. Described as above. Conditions: Five cell lines viability, CellTiter-Glo ATP luminescence, 48-72 h; max response: stronger effect = lower value. In short, it runs like this:
as §1

The subject of experiment [4] is KB-3-1. Described as above. Conditions: Five cell lines viability, CellTiter-Glo ATP luminescence, 48-72 h; max response: stronger effect = lower value. In short, it runs like this:
as §1
Background: ATP-based viability assays read luminescence as a measure of living cells.

The subject of experiment [5] is NIH3T3. The description is as above. Conditions: Five cell lines viability, CellTiter-Glo ATP luminescence, 48-72 h; max response: stronger effect = lower value. In a few lines: as §1
For experiment [6], the system named is MCC-13. Nature of the experiment: qHTS assay to identify novel small-molecules to repurpose for Merkel cell carcinoma treatment (AID 1296009). Further: nearly all actives have a fitted effect of over 60% in size. The following applies: MCC and control cell lines, CellTiter-Glo viability, 72 h; series mostly up to 46 µM. In short, it runs like this:
(§2)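 Cells exposed to NPC (8-point) and MIPE (11-point) compound dilutions for 72 hr at 37 degree celsius; viability read by CellTiter-Glo luminescence, normalized to no-cell and DMSO in-plate controls.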
Background: In qHTS, concentration-response curves come from the screen itself.

Experiment [7] has as its system MCC-26. The description is as above. The following applies: MCC and control cell lines, CellTiter-Glo viability, 72 h; series mostly up to 46 µM. In a few lines:
as §2

For experiment [8], the system named is MKL-1. The description is as above. Conditions: MCC and control cell lines, CellTiter-Glo viability, 72 h; series mostly up to 46 µM. In a few lines: as §2
The subject of experiment [9] is MKL-2. The description is as above. Conditions: MCC and control cell lines, CellTiter-Glo viability, 72 h; series mostly up to 46 µM. In short, it runs like this:
as §2

Experiment [10] has as its system UISO. The description is as above. Conditions: MCC and control cell lines, CellTiter-Glo viability, 72 h; series mostly up to 46 µM. In a few lines: as §2
The test system of experiment [11] is WaGa. The experiment is described as above. The following applies: MCC and control cell lines, CellTiter-Glo viability, 72 h; series mostly up to 46 µM. In short, it runs like this: as §2
In experiment [12] the test system is C33A. Description: Primary qHTS to identify gynecologic anti-cancer compounds using libraries of approved drugs and bioactive compounds (AID 1345084). Further: nearly all actives have a fitted effect of over 55% in size. The following applies: Gynecologic cancer cell panel viability, ATPlite luminescence, 48 h; series mostly up to 57.5 µM. In a few lines: (§3)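 ATP-based viability (ATPlite), 1,000 cells/well, 16 h pre-incubation, 48 h compound at 37 C, 5% CO2, 15 min RT before read.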

Experiment [13] has as its system CASKI. The experiment is described as above. The following applies: Gynecologic cancer cell panel viability, ATPlite luminescence, 48 h; series mostly up to 57.5 µM. In short, it runs like this:
as §3

The subject of experiment [14] is Es-2. The experiment is described as above. Conditions: Gynecologic cancer cell panel viability, ATPlite luminescence, 48 h; series mostly up to 57.5 µM. In a few lines: as §3
Experiment [15] deals with HeLa. Described as above. The following applies: Gynecologic cancer cell panel viability, ATPlite luminescence, 48 h; series mostly up to 57.5 µM. In short, it runs like this:
as §3

The test system of experiment [16] is HEK293T. Description: qHTS assay to identify novel small-molecules to repurpose for Merkel cell carcinoma treatment (AID 1296009). Further: nearly all actives have a fitted effect of over 60% in size. Conditions: MCC and control cell lines, CellTiter-Glo viability, 72 h; at 44.8 µM (top of the series) unless noted. In short, it runs like this: as §2
Experiment [17] deals with CAOV3. Nature of the experiment: Primary qHTS to identify gynecologic anti-cancer compounds using libraries of approved drugs and bioactive compounds (AID 1345084). Further: nearly all actives have a fitted effect of over 55% in size. Conditions: Gynecologic cancer cell panel viability, ATPlite luminescence, 48 h; series mostly up to 57.5 µM. In short, it runs like this: as §3
For experiment [18], the system named is HaCat. Description: Cytotoxic Profiling of Annotated Libraries Using Quantitative High-Throughput Screening (AID 1296008). Further: nearly all actives have a fitted effect of over 60% in size. On max response: on the % scale 0 is the no-effect control and ±100 the full control effect. Conditions: Five cell lines viability, CellTiter-Glo ATP luminescence, 48-72 h; max response: stronger effect = lower value. In short, it runs like this: as §1
In experiment [19] the test system is HACAT. Nature of the experiment: qHTS assay to identify novel small-molecules to repurpose for Merkel cell carcinoma treatment (AID 1296009). Further: nearly all actives have a fitted effect of over 60% in size. Conditions: MCC and control cell lines, CellTiter-Glo viability, 72 h; at 44.8 µM (top of the series) unless noted. In short, it runs like this: as §2

Inconclusive results are not listed. Unmarked numbers belong to inactive results. The source made the active and inactive calls. The call rests on the fitted dose curve; in most records, active means well fitted curve in the direction sought with a large enough effect; inconclusive means small, poorly fitted or top-dose-only effect, or another doubt; inactive means no such curve, though single readings can be large; an effect the other way counts as inactive or inconclusive.
Potency means the concentration at half of the fitted maximal effect.

Take `CC(C)(C)NC[C@H](O)COc1nsnc1N1CCOCC1`: the Potency in experiment [1] is 1.51 µM (active). Moreover, the max response in experiment [2] is -0.569%; in experiment [3], 1.26%; in experiment [4], 0.822%; in experiment [5], -2.25%. For the same compound, the Potency entry in [6], in experiment [7], in experiment [8], in experiment [9], in experiment [10] and in experiment [11] was “inactive” in each case. Further, the Potency entry in [12], in [13], in experiment [14] and in [15] was “inactive” throughout.
Consider `NC(=O)c1ccccc1O`, for which the Potency entry in experiment [1], in experiment [6], in [7], in [8], in experiment [9] and in experiment [10] was “inactive” in each case. In addition, the Potency entry in experiment [11], in [12], in [17], in experiment [13], in experiment [14] and in experiment [15] was “inactive” throughout. In addition, the max response in experiment [2] is 2.66%; in experiment [4], 10.4%; in experiment [5], -3.05%. Moreover, the outcome in [3] and in [16] was inactive.
In the case of `O=C(Oc1cccc2cccnc12)c1ccccc1`, the max response in experiment [2] was -27.3%; in experiment [3], -102%; in experiment [18] it was -16.2%. Moreover, the Potency entry in experiment [8], in [17], in experiment [13], in experiment [14] and in experiment [15] was “inactive” in each case.
With `CN1CCN(CCC(=O)N2c3ccccc3Sc3ccc(C(F)(F)F)cc32)CC1`, the Potency in [1] was 4.26 µM (active); in experiment [2], 15 µM (active); in experiment [3], 23.7 µM (active); in experiment [17], 22.4 µM (active). Also, the call in experiment [18] and in [19] was inactive. The Potency result in [6] and in [15] was “inactive” throughout.
Take `COc1cc(NS(=O)(=O)c2ccc(N)cc2)ncn1`: the Potency entry in experiment [1], in experiment [6], in [7], in [8], in experiment [9] and in experiment [10] was “inactive” in each case. Moreover, the Potency entry in [11], in [12], in experiment [17], in experiment [13], in [14] and in experiment [15] was “inactive” in each case. Also, the outcome in experiment [2] was inactive. Besides, the max response in experiment [3] was -0.739%; in [4] it was -8.34%; in experiment [5] it was -12.1%.
Take `Cc1cccc(C)c1NC(=O)CN1CCCCCC1`: the result in experiment [2] was inactive. For the same compound, the max response in experiment [3] was 2.2%; in experiment [4], 2.19%; in experiment [5], 1.11%. In addition, the Potency entry in experiment [6], in experiment [8], in experiment [9], in [10], in [11] and in [12] was “inactive” in each case. The Potency result in [17], in experiment [13], in experiment [14] and in experiment [15] was “inactive” each time.
`CC(C)n1c(/C=C/[C@@H](O)C[C@@H](O)CC(=O)O)c(-c2ccc(F)cc2)c2ccccc21`: the Potency in [2] was 1.5 µM (active); in [3], 16.8 µM (active); in experiment [5] it was 11.9 µM (active); in experiment [6] it was 9.44 µM (active); in [7], 13.3 µM (active); in experiment [8] it was 13.3 µM (active). Moreover, the Potency in experiment [10] was 3.35 µM (active). Further, the Potency result in experiment [13] and in experiment [14] was “inactive” throughout.
For the compound `CC(=O)O[C@]1(C(C)=O)CC[C@H]2[C@@H]3C=C(C)C4=CC(=O)CC[C@]4(C)[C@H]3CC[C@@]21C`, the max response was -4.16% in experiment [2], -4.96% in experiment [18], 11.8% in [4] and 0.169% in experiment [5]. Further, the Potency result in experiment [6], in [7], in [8], in [9], in [10] and in experiment [11] was “inactive” throughout. For the same compound, the Potency entry in experiment [12], in experiment [17], in [13], in experiment [14] and in experiment [15] was “inactive” throughout.

(Values after PubChem BioAssay (NCATS).)
